# Assay results as given in PubChem BioAssay AID1508625 (Wald Lab, School of Medicine, Case Western Reserve …, 2021).
# Assay: enhancers of NK cell killing of ovarian tumor cells, primary screen, imaging, OVCAR3, primary NK cells, calcein-AM imaging (AID 1508625);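 note: compound given to NK cells 16 h before adding targets at 1.5 to 1 ratio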
# Conditions: OVCAR3 lysis by primary NK cells, at 5 µM; z-score: measured here: robust Z-score, single-point normalisation
Structure (SMILES),"corrected activity, negative = more killing [%]",z-score
O=C(Cn1cnc2ccccc2c1=O)NCCC(=O)NC1CCCCCC1,-3.69,-1.17
Cc1ccc(NC(=O)c2cc(S(=O)(=O)NCCc3ccccc3)ccc2F)cc1F,-5,-1.35
CC(Oc1cccc(Cl)c1)C(=O)NC1CC(C)(C)NC(C)(C)C1 (stereo unspecified),0.623,0.347
Cc1cc(C)cc(-n2cnc3cc(C(=O)NC4CCCCC4C)ccc32)c1 (stereo unspecified),-2.86,-0.771
O=C(c1cccc(F)c1)N1CCN=C1SCc1ccc(Br)cc1,-4.87,-1.2
COC(=O)c1ccc(C)c(NC(=O)c2ccc(C3SCC(=O)N3Cc3ccccc3)cc2)c1 (stereo unspecified),-5.82,-2.22
O=C(Cn1cnc2ccccc2c1=O)NCCC(=O)N1CCOCC1,-5.47,-1.74
O=C1C(=O)N(CO)C(c2ccccc2)C1=C(O)c1ccccc1 (stereo unspecified),-3.26,-1.23
OC(CN1CCN(C2c3ccccc3-c3ccccc32)CC1)Cn1c2ccccc2c2ccccc21 (stereo unspecified),-8.62,-1.82
Oc1cccc(CN2CCN3CCCC3C2C2CCCCC2)c1 (stereo unspecified),-0.454,-0.198
Cc1ccc(-c2coc3c(C)c4oc(=O)c5c(c4cc23)CCC5)cc1,-5.02,-1.5
CCCSc1nc2c([nH]c3ccccc32)c(=O)n1-c1ccc(OC)cc1,-5.59,-1.39
Cc1ccc2nc(NC(=O)COC(=O)CSc3nc(C)cc(C)n3)sc2c1,-4.93,-1.86
COc1cc(C=C2C=C(c3ccc(C)cc3)OC2=O)cc(OC)c1OC,-0.351,-0.181
CC(=O)Nc1ccc(N2C(=O)C3C4CC(C(Br)C4Br)C3C2=O)cc1 (stereo unspecified),-2.24,-0.796
Cc1c(Cl)cccc1N=Cc1ccc(O)cc1,-1.33,-0.563
COc1ccc(C(=O)NC23CC4CC(CC(C4)C2)C3)c(OC)c1,-4.55,-1.79
Cc1ccc(N2C(=O)CC(NCCc3ccc(F)cc3)C2=O)cc1 (stereo unspecified),-3.27,-1.25
CC(C)c1ccc(CNc2c([N+](=O)[O-])c(=O)oc3ccccc23)cc1,-0.839,-0.312
CC(C)NC(=O)CCNC(=O)Cn1cnc2sc3c(c2c1=O)CCCC3,-6.97,-2.22
CC(=O)c1cccc(NC(=O)CSc2ccc(Cl)cc2)c1,-1.79,-0.668
O=C(NC(=S)NN1CCOCC1)c1ccc(Br)cc1,-1.04,-0.33
CCOC(=O)c1c(-c2ccccc2)csc1NC(=O)CSc1nc2ccccc2o1,25.2,7.82
O=C(c1ccc([N+](=O)[O-])cc1)N1N=C(C2CC2)CC1(O)C(F)F (stereo unspecified),-2.43,-1

Structure (SMILES),"corrected activity, negative = more killing [%]",z-score
O=C1OC(c2ccccc2Cl)=NC1=Cc1cccs1,-0.515,-0.219
Nc1cc(OC(=O)c2ccccc2Br)nn1S(=O)(=O)c1ccccc1,-1.18,-0.375
COc1ccc(OC)c(C2Nc3ccccc3NC3=C2C(=O)CC(C)(C)C3)c1 (stereo unspecified),-5.96,-1.85
N#Cc1c(SCC(=O)c2ccccc2)nsc1SCC(=O)c1ccccc1,-5.48,-2.94
CC1=NN(C(=O)C(C)C)C(O)(c2ccccc2)C1 (stereo unspecified),-7.14,-3.83
O=C(O)CN1C(=O)c2cccc3c(Br)ccc1c23,-4.58,-2.46
O=C(Nc1cc([N+](=O)[O-])ccc1Cl)c1cnc2n(c1=O)CCS2,-1.04,-0.332
O=C(c1cccc(F)c1)N1CCCN(C(=O)c2cccc(F)c2)CC1,-4.12,-1.69
CC(=O)Nc1ccc(NC(=O)CC2OCC3CCCCN3C2=O)cc1 (stereo unspecified),-5.1,-1.95
Cc1ccc(S(=O)(=O)n2cnc3ccccc32)cc1C,-9,-2.79
Cc1ccc(S(=O)(=O)n2nnc3ccccc32)c(C)c1C,-4.06,-1.51
CCCCn1c(=S)[nH]c2cc3ccccc3cc2c1=O,-1.52,-0.403
Cc1ccc(-c2cc(C(=O)O)c3cc(Cl)ccc3n2)cc1C,-3.58,-1.47
O=C(NC1CCCCC1)c1nn2c(C(F)(F)F)cc(-c3ccco3)nc2c1Br,-4.13,-1.55
Cc1ccc(NC(=O)CSc2nnc(N3C(=O)c4ccccc4C3=O)s2)c(C)c1,-5.41,-1.68
CC1=NN(C(=O)c2ccc(C(N)=O)cc2)C(O)(C(F)(F)F)C1 (stereo unspecified),-1.91,-0.786
COc1cc(C(=O)N2N=C(C3CC3)CC2(O)C(F)(F)F)cc(OC)c1OC (stereo unspecified),-3.44,-1.41
Cc1oc2c(C)c3oc(=O)c(C)c(C)c3cc2c1-c1ccccc1,-1.87,-0.558
Cc1ccc(C)c(Cn2cccc2C#N)c1,-4.01,-1.08
COc1cc(OC)c(CNc2ccc(F)cc2C)cc1Br,-7.05,-2.24
O=C(Nc1ccc2nn(-c3cccc(Cl)c3)nc2c1)c1cccc2ccccc12,-3.42,-1.21
CC(=O)Nc1cccc(N=Cc2cc(Cc3ccccc3)cc([N+](=O)[O-])c2O)c1,-1.97,-0.698
COCCOC(=O)C1=C(C)N(C)C(=O)NC1c1ccccc1Cl (stereo unspecified),-3.72,-1.32
COc1ccccc1N1CCN(C(=O)NC2CCCCC2)CC1,-0.143,-0.0428

Structure (SMILES),"corrected activity, negative = more killing [%]",z-score
O=C1C2C3CC(C(Br)C3Br)C2C(=O)N1c1cccc2ccccc12 (stereo unspecified),-3.98,-1.41
O=C1c2ccccc2C(=O)c2c1cc(F)cc2N1CCCCC1,-1.34,-0.401
O=C(c1ccc2c(=O)n(-c3ccc(F)cc3)c(=S)[nH]c2c1)N1CCc2ccccc2C1,-0.906,-0.288
CCOc1cc(C=c2sc3nc4ccccc4n3c2=O)ccc1O,-2.97,-1.26
CC(=O)Nc1ccc(N=Cc2ccc(C)cc2)cc1,-3.8,-0.8
CCc1ccc(NC(=O)CCNC(=O)Cn2cnc3ccccc3c2=O)cc1,0.879,0.279
CC(=O)N1CCc2[nH]c3ccccc3c2C1,-1.79,-0.676
Nc1nc(OCC(F)(F)F)cc(OCC(F)(F)F)n1,-6.92,-1.46
O=C(NCc1cccc(Cl)c1)c1ccc2c(=O)n(Cc3cccc(Br)c3)c(=S)[nH]c2c1,-6.41,-2.04
Cc1ccc(S(=O)(=O)NCc2cc(-c3nn(C)c(=O)c4ccccc34)ccc2C)cc1,-2.25,-0.924
Cc1nc2ccccc2n1Cc1cccc2ccccc12,-3.88,-2.01
O=c1c2c(nc3c(-c4ccc(Cl)cc4)c(Cc4ccccc4)[nH]n13)CCC2,-3.87,-2
O=C(NN=C1CCCCC1)C(=O)Nc1ccc(Cl)cc1,-4.69,-1.99
O=C(COc1ccc(Cl)cc1)N1CCN(C(=O)c2ccccc2F)CC1,-1.94,-0.865
O=C(Oc1cccc(NC(=O)c2ccccc2Cl)c1)c1ccc(Cl)c(S(=O)(=O)N2CCCCC2)c1,-3.19,-1.2
Cc1ccc(C(=O)CC2(O)C(=O)N(C(C)C)c3ccccc32)c(C)c1 (stereo unspecified),-3.79,-1.13
O=C(Nc1nc2ccccc2s1)C(=O)Nc1nc2ccccc2s1,0.998,0.309
COc1ccc(OC)c(-n2c(=S)[nH]c3cc(C(=O)Nc4ccc5c(c4)CCC5)ccc3c2=O)c1,-3.65,-1.16
CCOC(=O)c1ccc(NC(=O)CCc2ccccc2)cc1,-3.6,-1.15
O=C1C2CCCCC2C(=O)N1c1cccc2ccccc12 (stereo unspecified),-3.38,-0.712
CC(C)OC(=O)CN1CCCN(S(=O)(=O)c2ccc(F)cc2)CC1,-3.05,-0.969
Cc1cc(OCCN2CCCCCC2)ccc1[N+](=O)[O-],-3.28,-1.82
CCOC(=O)C1=C(N)OC2=C(C(=O)CC(C)(C)C2)C1c1ccccc1[N+](=O)[O-] (stereo unspecified),-1.89,-0.587
Cc1c(C(=O)NCc2cccs2)oc2ccc(S(=O)(=O)N3CCC(C)CC3)cc12,-7.39,-1.84

Structure (SMILES),"corrected activity, negative = more killing [%]",z-score
C=CCn1c(-c2ccc3[nH]c(C)c(C)c3c2)n[nH]c1=S,-6.13,-2.23
COC(=O)c1ccc(Sc2ccc(C)cc2)c([N+](=O)[O-])c1,-2.5,-0.675
COC(=O)CCC(=O)NNC(=O)c1ccc(Br)cc1,-3.77,-1.49
COc1ccc(CNCC2OCCc3ccccc32)cc1OC (stereo unspecified),-5.1,-1.95
COc1ccc(OCCCN2CCc3ccccc3C2)cc1,-4.65,-2.58
CCCn1c(C)nc2c(=O)oc3ccccc3c21,3.04,0.943
Cc1c(C(=O)Nc2cccc([N+](=O)[O-])c2)sc2ncn(CC(=O)N3CCOCC3)c(=O)c12,-2.14,-0.779
COc1ccc(C(=O)Nc2ccc(NC(=O)c3ccc(C(C)(C)C)cc3)cc2)cc1[N+](=O)[O-],-5.92,-2.1
CC1CCCN(c2ncnc3scc(-c4ccccc4)c23)C1 (stereo unspecified),-2.34,-0.85
CCOC(=O)C1=C(C)Nc2sc(C(=O)c3ccc(C)cc3)c(N)c2C1c1ccc(C(=O)OC)cc1 (stereo unspecified),-4.02,-1.2
Cc1cccc(C)c1OCCCCCCN1CCOCC1,-1.15,-0.473
O=C(c1oc(=O)c2ccccc2c1-c1ccccc1)N(CCc1ccccc1)Cc1ccccc1,-5.06,-1.24
Cc1ccc(S(=O)(=O)NN=Cc2ccc(I)cc2)cc1,-2.58,-0.82
Cc1ccc2oc(-c3ccc(NC(=O)c4cccc(F)c4)c(C)c3)nc2c1,-9.28,-3.29
COc1ccc(C(=O)Nc2ccc(-c3nc4cc(C)cc(C)c4o3)cc2)cc1OC,2.2,0.681
Cc1sc2c(c1C)c(=O)n(CCc1ccccc1)c(=O)n2Cc1cccc([N+](=O)[O-])c1,-2.58,-0.733
CC1CCC2C(=O)N(c3ccc(N4CC5(C)CC4CC(C)(C)C5)c([N+](=O)[O-])c3)C(=O)C2C1 (stereo unspecified),-1.82,-0.661
CC(=O)c1ccc(NC(=O)c2ccc(C)c([N+](=O)[O-])c2)cc1,-3.69,-1.31
COc1ccc(CNC(=O)CCN2C(=O)C3C4C=CC(CC4)C3C2=O)cc1 (stereo unspecified),-5.25,-1.67
CCOc1ccc(-n2c(SCC(=O)c3ccccc3)nc3c([nH]c4ccccc43)c2=O)cc1,-9,-2.24
COc1ccccc1C(=O)N1CCN(S(=O)(=O)c2ccc(C)cc2)CC1,-3.03,-1.35
